This is an account of results in PubChem BioAssay (Tox21).

Assay [1] can be described thus: qHTS assay to identify small molecule agonists of the RXR signaling pathway - cell viability counter screen (AID 1159529).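 Further: HEK 293T cells carrying an RXR-alpha UAS beta-lactamase reporter; series mostly up to about 77 µM; nearly all actives have a fitted effect of over 50% in size.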 In outline: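 Counter screen: CellTiter-Glo luminescence. Cells: RXR-alpha-UAS-bla HEK 293T. Medium: 2% charcoal-stripped FBS. Treatment: 16 h, 37 C. Reagent incubation: 30 min, RT.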
The nature of assay [2]: qHTS assay to identify small molecule antagonists of the retinoid acid receptor (RAR) signaling pathway - cell viability counter screen (AID 1159551). Further: nearly all actives have a fitted effect of over 35% in size. Summed up:
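Measured by luminescent ATP detection, viability reflects C3RL4 cells treated 6 h at 37 C with test chemicals in the presence of 1 uM (final) retinol.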
On the technique in general: Quantitative high-throughput screening tests each substance at several concentrations.

Assay [3] can be described thus: qHTS assay to identify small molecule antagonists of the estrogen related receptor (ERR) signaling pathway from Tox21 library - cell viability counter screen (AID 1224834). Further: nearly all actives have a fitted effect of over 30% in size. Summed up:
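Seeded ERR cells were rested 6 h at 37 C/5% CO2 before compounds, positive and negative controls or DMSO were added. Incubation continued for 17.5 h, and viability was then quantified by CellTiter-Fluor fluorescence.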

Assay [4] has as its target Luciferin 4-monooxygenase (Photinus pyralis) (UniProt P08659). Description: qHTS assay to identify small molecule inhibitors of firefly luciferase (AID 1224835). Further: nearly all actives have a fitted effect of over 25% in size. Further: potency means the concentration at half of the fitted maximal effect. Summed up:
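Inhibition of purified Photinus luciferase is measured by luminescence. Substrate levels (D-luciferin, ATP) sit at their KM values. Each compound is tested in a concentration series.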

Assay [5] can be described thus: qHTS assay to identify small molecule agonists of the constitutive androstane receptor (CAR) signaling pathway - cell viability counter screen (AID 1224836). Further: series mostly up to about 92 µM; nearly all actives have a fitted effect of over 45% in size. In outline:
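Double-stable HepG2 hepatoma cells (hCAR plus CYP2B6-2.2kb) are treated for 23 h at 37 C with test compounds in 15-point concentration series. PK11195 at 0.75 uM final is co-added. Cell viability is quantified by CellTiter-Fluor.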

Assay [6] is described as follows: qHTS assay to identify small molecule antagonists of the constitutive androstane receptor (CAR) signaling pathway - cell viability counter screen (AID 1224837). Further: series mostly up to about 92 µM; nearly all actives have a fitted effect of over 45% in size. In outline: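 To flag cytotoxic false antagonists, HepG2 hCAR/CYP2B6-2.2kb cells were treated 23 hr with 15-concentration compound series and 50 nM CITCO at 37 C/5% CO2; CellTiter-Fluor fluorescence was the measured end point.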

Assay [7] deals with Nuclear receptor subfamily 1 group I member 3 (Homo sapiens) (UniProt Q14994). Description: qHTS assay to identify small molecule agonists of the constitutive androstane receptor (CAR) signaling pathway (AID 1224839).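 Further: HepG2 cells stably carrying human CAR and a CYP2B6 luciferase reporter; series mostly up to about 92 µM; nearly all actives have a fitted effect of over 15% in size.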 In outline: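 Readout: firefly luciferase luminescence via ONE-Glo. System: HepG2 double-stable for hCAR and CYP2B6-2.2kb. Conditions: 15-point compound titration, PK11195 at 0.75 uM final, 24 h incubation.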

A short description of assay [8]: qHTS assay to identify small molecule antagonists of the estrogen related receptor signaling pathway with the pleiotropic PPARgamma coactivator (PGC) from Tox21 10K library - cell viability counter screen (AID 1224840; active means well fitted cell-killing curve with a large enough effect in the repeat runs, not every such curve was filed as active; further: nearly all actives have a fitted effect of over 40% in size). Summed up: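 Seeded PGC/ERR cells (2,000/well, 6 h, 37 C/5% CO2) get compound by pin tool; 17.5 h incubation at 37 C; CellTiter-Fluor added, 30 min, fluorescence measured.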

Assay [9] in a line: qHTS assay to identify small molecule antagonists of the estrogen related receptor signaling pathway with the pleiotropic PPARgamma coactivator (PGC) from Tox21 10K library (AID 1224841; call rule not given here; further: series mostly up to about 92 µM; actives are mostly falling curves and most rising ones were filed inactive; nearly all actives have a fitted effect of over 50% in size). Summed up: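 Test chemicals dissolved in DMSO were applied to pre-incubated (6 h) PGC/ERR cells at 2,000 cells/well for an 18 h, 37 C treatment; reporter luminescence was then read using One-Glo.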

Assay [10] in a line: qHTS assay to identify small molecule agonists of the estrogen related receptor signaling pathway with the pleiotropic PPARgamma coactivator (PGC) from Tox21 10K library (AID 1224842). Further: nearly all actives have a fitted effect of over 15% in size. In outline:
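Luminescence from One-Glo (30 min, room temperature) measured after PGC/ERR cells had 18 h at 37 C with pinned compound (23 nL in DMSO). Cells had been seeded at 2,000 per well and pre-incubated 6 h.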

The target in assay [11] is Nuclear receptor subfamily 1 group I member 3 (Homo sapiens) (UniProt Q14994). Description: qHTS assay to identify small molecule antagonists of the constitutive androstane receptor (CAR) signaling pathway (AID 1224838).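 Further: HepG2 cells stably expressing hCAR with CYP2B6 luciferase reporter stimulated by CITCO; nearly all actives have a fitted effect of over 40% in size.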 In outline:
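Human hepatoma HepG2 cells expressing hCAR and a CYP2B6 promoter (2.2 kb) luciferase construct; compound titration (15 points) with 50 nM CITCO final, 24 h at 37 C/5% CO2; luminescence via ONE-Glo after 30 min at room temperature.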

SMILES strings stand for the structures. Results filed as inconclusive are left out. Values without a mark were called inactive. Calls of active or inactive are those of the source. Unless noted, the call rests on the fitted dose curve; in most records, active means well fitted curve in the direction sought with a large enough effect in the repeat runs; inconclusive means weak or mixed curves; inactive means no such curve, though single readings can be large; an effect the other way counts as inactive or inconclusive.

Chain of Luciferin 4-monooxygenase (Photinus pyralis) (P08659 whole entry, looked up): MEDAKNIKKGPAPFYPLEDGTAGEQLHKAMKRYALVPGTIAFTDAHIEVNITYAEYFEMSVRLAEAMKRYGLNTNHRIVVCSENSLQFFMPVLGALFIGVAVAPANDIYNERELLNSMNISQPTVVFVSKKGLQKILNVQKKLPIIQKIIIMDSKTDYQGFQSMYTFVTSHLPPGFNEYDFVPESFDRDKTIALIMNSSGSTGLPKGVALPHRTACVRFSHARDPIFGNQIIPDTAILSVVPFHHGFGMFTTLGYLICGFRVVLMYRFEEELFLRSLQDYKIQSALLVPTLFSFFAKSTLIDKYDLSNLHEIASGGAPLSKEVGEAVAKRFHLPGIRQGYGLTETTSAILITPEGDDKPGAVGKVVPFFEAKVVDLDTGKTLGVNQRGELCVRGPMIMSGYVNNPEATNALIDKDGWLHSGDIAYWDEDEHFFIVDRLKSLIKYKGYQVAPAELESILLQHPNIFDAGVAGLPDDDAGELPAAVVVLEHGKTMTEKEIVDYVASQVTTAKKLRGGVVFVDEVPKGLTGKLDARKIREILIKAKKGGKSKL
Chain of Nuclear receptor subfamily 1 group I member 3 (Homo sapiens) (Q14994 whole entry, looked up): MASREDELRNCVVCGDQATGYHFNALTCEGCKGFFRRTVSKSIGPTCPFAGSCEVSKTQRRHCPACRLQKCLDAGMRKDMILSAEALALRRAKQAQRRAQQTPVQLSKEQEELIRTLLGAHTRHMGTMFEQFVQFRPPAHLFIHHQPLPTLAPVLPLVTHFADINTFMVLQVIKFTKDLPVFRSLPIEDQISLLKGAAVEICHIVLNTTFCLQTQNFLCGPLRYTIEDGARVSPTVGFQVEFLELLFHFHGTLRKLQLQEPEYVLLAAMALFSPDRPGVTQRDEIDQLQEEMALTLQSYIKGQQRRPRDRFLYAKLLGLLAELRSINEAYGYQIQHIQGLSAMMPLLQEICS

For the compound `CC(=O)c1cccnc1`, the Potency result in [1], in assay [3], in [4], in assay [5], in [6] and in [7] was “inactive” in each case. Further, the Potency entry in assay [8] and in [9] was “inactive” in each case. In addition, in assay [2], the compound was called inactive.
`CC(=O)S[C@H](C(=O)N[C@H]1Cc2ccccc2[C@H]2CCC[C@@H](C(=O)O)N2C1=O)C(C)C`: the Potency result in assay [1], in [3], in assay [4], in assay [5], in [6] and in assay [7] was “inactive” each time. Also, the Potency entry in assay [8], in assay [9] and in assay [10] was “inactive” each time. In assay [2], the compound was called inactive.
As to `CC(C)(C)c1cc(C=O)cc(C(C)(C)C)c1O`, the Potency result in [1], in [3], in assay [4], in [5], in assay [6] and in [8] was “inactive” throughout. Moreover, the outcome in [2] was inactive.
Turning to `OCCOc1cccc(OCCO)c1`, the Potency entry in assay [1], in assay [3], in assay [4], in assay [5], in assay [6] and in [9] was “inactive” each time. In assay [2], the outcome was inactive.
`CC(C)Oc1ccccc1O`: the Potency entry in [1], in assay [3], in [4], in assay [5], in assay [6] and in assay [7] was “inactive” in each case. Also, the Potency result in [9] was “inactive”. The call in assay [2] was inactive.
Consider `C=CC(C)(O)CC/C=C(/C)CCC=C(C)C` (stereo unspecified), for which the Potency entry in assay [1], in [3], in assay [4], in assay [5], in [6] and in assay [8] was “inactive” each time. Besides, the compound was called inactive in assay [2].
For `CC(=O)OCC(=O)[C@@]1(O)CC[C@H]2[C@@H]3CCC4=CC(=O)C=C[C@]4(C)[C@@]3(F)[C@@H](O)C[C@@]21C`, the Potency result in assay [1], in assay [3], in [4], in assay [5], in assay [6] and in [7] was “inactive” in each case. In assay [8], the Potency entry was “inactive”. The call in assay [2] was inactive.
Regarding `CCCCCCCCNC`, the Potency entry in assay [1], in assay [3], in assay [4], in assay [5], in [6] and in assay [11] was “inactive” each time. The Potency result in [7] and in assay [8] was “inactive” throughout. In addition, in assay [2], the result was inactive.
For `CCCC1CCOC(C)S1` (stereo unspecified), the Potency result in assay [1], in assay [3], in [4], in [5], in assay [6] and in assay [8] was “inactive” in each case. Also, the result in assay [2] was inactive.
As for `O=S(=O)(O)c1cc(Cl)c(Cl)cc1Cl`, the Potency entry in [1], in assay [3], in assay [4], in assay [5], in assay [6] and in assay [11] was “inactive” in each case. In addition, the Potency entry in assay [7] and in [8] was “inactive” each time. Besides, the outcome in assay [2] was inactive.
For `Clc1cccc(C(c2ccc3nc[nH]c3c2)n2ccnc2)c1` (stereo unspecified), the Potency entry in assay [1], in assay [3], in assay [4], in assay [5], in [6] and in assay [8] was “inactive” each time. Moreover, in assay [2], the outcome was inactive.
`CNc1ccccc1`: the Potency entry in assay [1], in assay [3], in [4], in [5], in assay [6] and in [8] was “inactive” in each case. Moreover, the Potency result in assay [9] and in [10] was “inactive” throughout. Further, in assay [2], the compound was classed as inactive.
For `CCCCC(CC)COCCC#N` (stereo unspecified), the Potency result in [1], in [3], in assay [4], in [5], in assay [6] and in assay [7] was “inactive” each time. Moreover, the Potency result in assay [8] is “inactive”. In [2], the compound was called inactive.
Take `CCCCCC1CCC(=O)O1` (stereo unspecified): the Potency result in assay [1], in assay [3], in assay [4], in assay [5], in [6] and in assay [8] was “inactive” in each case. Moreover, the Potency entry in assay [9] was “inactive”. In assay [2], the compound was called inactive.
For the compound `COc1ccc(/C(C)=C/C(=O)O)c(OC)c1`, the Potency result in assay [1], in [3], in assay [4], in [5], in assay [6] and in assay [8] was “inactive” each time. For the same compound, in assay [9], the Potency entry is “inactive”. Further, in [2], the compound was called inactive.
Take `CCCCCCCCCCCCSC#N`: the Potency result in assay [1], in [3], in assay [4], in [5], in assay [6] and in assay [8] was “inactive” throughout. For the same compound, the Potency result in [9] and in assay [10] was “inactive” each time. In [2], the call was inactive.
On to `O=C(O)c1c2ccccc2cc2ccccc12`, for which the Potency entry in assay [1], in [3], in assay [4], in assay [5], in assay [6] and in [8] was “inactive” each time. The outcome in assay [2] was inactive.
On to `CC1(COc2ccc(CC3SC(=O)NC3=O)cc2)CCCCC1` (stereo unspecified), for which the Potency result in [1], in assay [3], in [5], in [6], in assay [11] and in assay [8] was “inactive” in each case. The Potency result in [9] is “inactive”. Besides, in [2], the result was inactive. Moreover, the Potency in assay [4] is 27.5 µM (active).
